A short description of the assay: LNCaP cell loss by flow event count, confirmation, cytotoxicity control for prostate differentiation activator project, single point (AID 1076).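 Also: counts scatter-gated live cells after medium removal discards detached dead cells.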 Particulars: flow cytometry event count, 4 d, stronger effect = lower value.

Active and inactive are the calls of the source.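 The calls were made as follows: active = cell event count below 40, meaning activity score above 60 where score is 100 minus count; inactive = the rest.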

For the compound `O=C(c1ccc2c(c1)OCCO2)N1CCCCC1`, the cell event count by setting is: (at 100 µM) 65 (inactive); (event count, at 10 µM) 81.5.

For the compound `O=C(NCCCN1CCN(c2ccccc2F)CC1)C1CCN(S(=O)(=O)N2CCOCC2)CC1`, the cell event count is 156 (inactive) (at 100 µM) and 108 (event count, at 10 µM).

Consider `CCOC(=O)N1CCN(CC(=O)Nc2cc(C)nn2-c2nc3ccccc3s2)CC1`, for which the cell event count reads like this: (at 100 µM) 259 (inactive); (event count, at 10 µM) 245.

As to `Cn1c(C(=O)NCCCN2CCN(c3ccccc3F)CC2)cc2c(=O)n(C)c3ccccc3c21`, the cell event count runs as follows: (at 100 µM) 5 (inactive); (event count, at 10 µM) 170.

Turning to `COc1ccc(OC)c(N=Cc2c(O)[nH]c3ccccc23)c1`, the cell event count was 207 (inactive) (at 100 µM) and 112 (event count, at 10 µM).

On to `CN(C)c1ccc(-c2nn3c(-c4ccc(Cl)cc4Cl)nnc3s2)cc1`, for which the cell event count is 6 (active) (at 100 µM) and 65.5 (event count, at 10 µM).

In the case of `Cc1ccc2c(c1)NC(=O)C(CC(=O)NCCCN1CCN(c3cc(Cl)ccc3C)CC1)O2` (stereo unspecified), the cell event count was 6 (active) (at 100 µM) and 66 (event count, at 10 µM).

On to `O=C(CCn1c(=O)[nH]c2ccccc2c1=O)NCCCN1CCN(c2cccc(Cl)c2)CC1`, for which the cell event count by setting is: (at 100 µM) 14 (inactive); (event count, at 10 µM) 354.

Turning to `CCn1c(=O)cc(OCC(=O)O)c2ccccc21`, the cell event count by setting is: (at 100 µM) 22 (inactive); (event count, at 10 µM) 99.5.

On to `Cc1cc(=O)n2nc(N3CCCC3C(=O)NCc3ccccn3)sc2n1` (stereo unspecified), for which the cell event count was 101 (inactive) (at 100 µM) and 61 (event count, at 10 µM).

As to `CCN1C(=O)OC2(CCCCC2)C1(C)O` (stereo unspecified), the cell event count is 230 (inactive) (at 100 µM) and 174 (event count, at 10 µM).

In the case of `O=C(O)C1CCCCC1C(=O)Nc1cnn(Cc2ccccc2)c1` (stereo unspecified), the cell event count runs as follows: (at 100 µM) 42 (inactive); (event count, at 10 µM) 66.5.

On to `CCOC(=O)c1ccccc1NC(=O)Cn1c(-c2nonc2N)nc2ccccc21`, for which the cell event count was 72 (inactive) (at 100 µM) and 122 (event count, at 10 µM).

As for `CC(C)Cc1nc2oc3c(N4CCN(CCO)CC4)ncnc3c2c2c1CCCC2`, the cell event count is 3 (inactive) (at 100 µM) and 120 (event count, at 10 µM).

As to `Cc1ccc(C)c(N2CCN(CCCNC(=O)Cn3cc4c(n3)CCCCC4)CC2)c1`, the cell event count runs as follows: (at 100 µM) 3 (active); (event count, at 10 µM) 53.5.

As to `Cn1nc(-c2ccc(Cl)cc2)c2cc(C(=O)NCCCN3CCOCC3)sc21`, the cell event count was 33 (inactive) (at 100 µM) and 184 (event count, at 10 µM).

As for `CCOc1nc(-c2ccccc2O)nc2ccccc12`, the cell event count by setting is: (at 100 µM) 252 (inactive); (event count, at 10 µM) 250.

On to `CC1(C)CC(=O)c2cc(OCC(=O)NCCCN3CCN(c4ccc(F)cc4)CC3)ccc2O1`, for which the cell event count was 17 (inactive) (at 100 µM) and 112 (event count, at 10 µM).

Take `O=C(Cn1c(=O)[nH]c2ccsc2c1=O)NC1CCCCCC1`: the cell event count reads like this: (at 100 µM) 120 (inactive); (event count, at 10 µM) 118.

For the compound `O=C(CCCCCn1c(=O)[nH]c2ccccc2c1=O)NCCCN1CCN(c2ccccc2F)CC1`, the cell event count is, setting by setting: (at 100 µM) 18 (inactive); (event count, at 10 µM) 336.

With `O=C(C1CCN(S(=O)(=O)c2cccc3nsnc23)CC1)N1CC=C(c2ccccc2)CC1`, the cell event count (at 100 µM) was 27 (inactive) and the cell event count (event count, at 10 µM) is 258.

Regarding `CCN(CC)CCCNc1oc(-c2cccc(Cl)c2)nc1C#N`, the cell event count (at 100 µM) is 32 (inactive) and the cell event count (event count, at 10 µM) turned out to be 227.

Consider `Cc1ccnc(NC(=O)CCC(=O)N(CC(=O)NC2CCCCC2)c2cccc(C)c2C)c1`, for which the cell event count by setting is: (at 100 µM) 27 (inactive); (event count, at 10 µM) 66.

For the compound `Cc1cccc(-c2nc(CN3CCCC(C(=O)NC4CCCCCC4)C3)c(C)o2)c1` (stereo unspecified), the cell event count is, setting by setting: (at 100 µM) 17 (inactive); (event count, at 10 µM) 222.

In the case of `Cc1ccccc1-c1nc(CN2CCC(C(=O)NCc3ccco3)CC2)c(C)o1`, the cell event count runs as follows: (at 100 µM) 158 (inactive); (event count, at 10 µM) 296.

In the case of `Cc1ccc(C2=Nc3ccccc3NC(C)(c3ccc(C)o3)C2)o1` (stereo unspecified), the cell event count is 324 (inactive) (at 100 µM) and 120 (event count, at 10 µM).

Take `Cc1ccc(Oc2ccc(S(=O)(=O)N3CCOCC3)cc2C(N)=O)c(-n2nc3ccccc3n2)c1`: the cell event count is, setting by setting: (at 100 µM) 5 (inactive); (event count, at 10 µM) 126.

As to `O=C(NCCCN1CCN(c2ccc(F)cc2)CC1)c1cccc(N2CCCC2=O)c1`, the cell event count (at 100 µM) was 206 (inactive) and the cell event count (event count, at 10 µM) was determined as 263.

On to `CCOC(=O)C1CCN(S(=O)(=O)c2ccc(-c3nc4ccccc4s3)s2)CC1`, for which the cell event count was 70 (inactive) (at 100 µM) and 136 (event count, at 10 µM).

`Cn1nc(-c2ccc(Cl)cc2)c2cc(C(=O)NCCN3CCOCC3)sc21`: the cell event count runs as follows: (at 100 µM) 10 (inactive); (event count, at 10 µM) 136.

On to `COc1cc2c(C(=O)NCCCN3CCN(c4cccc(Cl)c4)CC3)cn(C)c(=O)c2cc1OC`, for which the cell event count reads like this: (at 100 µM) 15 (inactive); (event count, at 10 µM) 230.

Consider `O=C(NCCCN1CCN(c2cccc(Cl)c2)CC1)c1nc(-c2ccncc2)no1`, for which the cell event count by setting is: (at 100 µM) 166 (inactive); (event count, at 10 µM) 462.

Take `CCn1c(=N)n(CC(O)COc2cccc(C)c2)c2ccccc21` (stereo unspecified): the cell event count was 2 (active) (at 100 µM) and 50.5 (event count, at 10 µM).

On to `N#CC(C(=O)c1ccco1)c1ccccn1` (stereo unspecified), for which the cell event count reads like this: (at 100 µM) 40 (active); (event count, at 10 µM) 40.5.

For `CCOc1cccc(-c2nnc3n2N=C(c2cc(OC)ccc2OC)CS3)c1`, the cell event count reads like this: (at 100 µM) 3 (inactive); (event count, at 10 µM) 136.

Regarding `CCN(CCNC(=O)C1CCCN(Cc2nc(-c3ccc(OC)cc3)oc2C)C1)c1ccccc1` (stereo unspecified), the cell event count is 18 (inactive) (at 100 µM) and 146 (event count, at 10 µM).

In the case of `Cc1cccc(-c2nc(CN3CCCC(C(=O)NC4CCC(C)CC4)C3)c(C)o2)c1` (stereo unspecified), the cell event count by setting is: (at 100 µM) 5 (inactive); (event count, at 10 µM) 138.

As to `O=C(CSc1nc2sc3c(c2c(=O)n1-c1ccccc1)CCCC3)NCc1ccco1`, the cell event count (at 100 µM) was 25 (inactive) and the cell event count (event count, at 10 µM) was 104.
